This is a sample that favours compounds with a hit; in the whole collection about 1.5% have one here.
sPLA2-III inh: Inhibits HGIII-sPLA2 liposome hydrolysis, primary screen | AID 743126 | inhibition, % at 12.2 µM | Q9NZ20 | QFRET BODIPY PC-A2 liposome hydrolysis, fluorescence | 370,000 compounds, 0.56% hits;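 active = inhibition above mean plus 3 SD of compounds lying within the high and low control bounds, cut at about 19% in these data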
PLCb3 inh: PLC-beta3 (human) inhibition, primary screen; Purified PLC-beta3, fluorogenic substrate, fluorescence; Q01970; inhibition, % at 12.2 µM; AID 720704; 370,000 compounds, 0.18% hits
PLC-gamma1 inh: PLC-gamma1 (human) inhibition, primary screen. P19174. purified PLC-gamma1, fluorogenic substrate, fluorescence. inhibition, % at 12.2 µM. 370,000 compounds, 0.84% hits. AID 720700; in the data active = inhibition above about 9.5%
DAGLB inh: blocks human DAGLB lipase activity; inhibition, % at 5.17 µM; 340,000 compounds, 0.059% hits; HEK293T DAGLB membrane lysate, EnzChek fluorogenic substrate; Q8NCG7; in the data active = inhibition above about 34%
Target sequence (Q8NCG7 whole entry, looked up): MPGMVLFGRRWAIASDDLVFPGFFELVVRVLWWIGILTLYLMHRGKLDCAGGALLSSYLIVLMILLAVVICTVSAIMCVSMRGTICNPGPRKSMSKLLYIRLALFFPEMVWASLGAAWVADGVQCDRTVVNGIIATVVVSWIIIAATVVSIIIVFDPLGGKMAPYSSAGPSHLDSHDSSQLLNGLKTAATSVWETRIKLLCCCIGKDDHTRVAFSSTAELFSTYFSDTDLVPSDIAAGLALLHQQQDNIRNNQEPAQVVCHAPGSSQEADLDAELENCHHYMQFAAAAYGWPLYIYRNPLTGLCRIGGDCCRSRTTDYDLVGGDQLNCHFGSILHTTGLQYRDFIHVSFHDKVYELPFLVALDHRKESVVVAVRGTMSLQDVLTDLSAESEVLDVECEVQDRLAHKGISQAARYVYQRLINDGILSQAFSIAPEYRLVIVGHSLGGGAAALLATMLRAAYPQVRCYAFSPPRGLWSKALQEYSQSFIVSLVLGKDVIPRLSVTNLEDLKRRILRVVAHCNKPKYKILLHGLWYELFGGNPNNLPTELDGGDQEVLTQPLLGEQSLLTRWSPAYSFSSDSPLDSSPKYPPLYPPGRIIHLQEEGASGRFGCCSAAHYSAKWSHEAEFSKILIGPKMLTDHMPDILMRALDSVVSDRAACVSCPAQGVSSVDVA
PLCgamma1 ctr: counter-screen for PLC-beta3 inhibitors: inhibitors of human PLC-gamma1; purified PLC-gamma1, fluorogenic substrate, fluorescence; 3,300 compounds, 3.1% hits; AID 743258; shares compounds with PLC-gamma1 inh; inhibition, % at 12.3 µM; in the data active = inhibition above about 9.5%
PLCb3 confirm: human PLC-beta3 inhibition, confirmation | AID 743261 | 3,300 compounds, 1% hits | inhibition, % at 12.3 µM | purified PLC-beta3, fluorogenic substrate fluorescence | shares compounds with PLC-gamma1 inh
Each line names hits and unclear results; the compound was inactive in the other large screens (follow-up assays come after a bar, where shown). Rule as the data show it, unless noted: active = inhibition above about 11%; inactive = the rest.

CCC[C@H]1[C@@H](NC(=O)C(c2ccccc2)c2ccccc2)CC[C@@]23CCCN2C(=O)CCC[C@@H]13	none (no result: DAGLB inh)
Cc1ccc(S(=O)(=O)NCC(=O)N2CCN(c3ccccn3)CC2)s1	none (no result: DAGLB inh)
COc1ccc(CNc2ncc(-c3ccccc3)n2C)cc1	none
Cc1nn(-c2ccccc2)c(C)c1/C=N\NC(=O)CSc1nc2ccccc2n1Cc1ccc(Cl)cc1	none (no result: DAGLB inh)
COc1ccc(CCN(Cc2cccs2)S(=O)(=O)c2ccc(C)s2)cc1OC	none (no result: DAGLB inh)
CC1(C(=O)NC2CCCCCCC2)CCC(=O)N1Cc1cccnc1 (stereo not drawn)	PLC-gamma1 inh 13.1 | PLCgamma1 ctr inactive | PLCb3 confirm inactive
Cc1cnc(C(=O)N2CCc3c([nH]c4ccccc34)C2c2ccc(F)cc2)cn1 (stereo not drawn)	none
CC(=O)N[C@@H]1C[C@@H]2O[C@@H](CO)CC[C@@H]2O[C@@H]1CCc1ccc(C#CC2(O)CCCC2)cc1	none (no result: DAGLB inh)
CCCCN(C(=O)COc1ccc(C)cc1OC)c1c(N)n(CCC)c(=O)[nH]c1=O	PLC-gamma1 inh 11.6 | PLCgamma1 ctr inactive | PLCb3 confirm inactive
C[C@H]1[C@@H](NC(=O)c2ccc(O)cc2)CC[C@@]23CCCN2C(=O)CCC[C@@H]13	none (no result: DAGLB inh)
CCN(CC)CCCn1c2c(c(SCC(=O)Nc3cc(C)cc(C)c3)nc1=O)CCC2	PLC-gamma1 inh 13.0 | PLCgamma1 ctr inactive | PLCb3 confirm inactive
Cc1cnnc2c1-c1no[n+]([O-])c1CC2	PLC-gamma1 inh 13 | PLCgamma1 ctr inactive | PLCb3 confirm inactive
Cc1ccc(NC(=S)N2CCC(c3ccccc3)C2)c(Cl)c1 (stereo not drawn)	none
COc1ccc(CNC(=O)CSc2nc3c([nH]2)c(=O)n(C)c(=O)n3C)cc1	none (no result: DAGLB inh)
COc1ccccc1-c1cc(C(=O)Nc2ccc(F)cc2F)no1	PLC-gamma1 inh 12 | PLCgamma1 ctr inactive | PLCb3 confirm inactive
O=C(/C(=C\c1ccccc1)c1nc2ccccc2[nH]1)c1ccc(Cl)cc1	none
COC(=O)C1=C(C)N(C)C(=NCc2cc(OC)c(OC)c(OC)c2)NC1c1ccc(Cl)cc1 (stereo not drawn)	PLCb3 inh 13 (no result: DAGLB inh) | PLCgamma1 ctr inactive | PLCb3 confirm inactive
COc1cc(NC(=O)C2CCCN(S(=O)(=O)c3ccc(Br)s3)C2)cc(OC)c1 (stereo not drawn)	none (no result: DAGLB inh)
CC(C)(C)CCNc1nc(-c2ccccn2)nnc1-c1ccccc1	none (no result: DAGLB inh)
O=C(NCC1CC1)c1csc(COCCO)n1	PLCb3 inh 12.8 (no result: DAGLB inh) | PLCgamma1 ctr inactive | PLCb3 confirm inactive
OCC[C@H]1C[C@H](O)[C@@H](O)[C@]2(CCCc3ccccc3O2)O1	PLCb3 inh 11 | PLCgamma1 ctr inactive | PLCb3 confirm inactive
O=C(OCc1ccccc1)N1CCC2CC1c1cc(N3CCN(C(=S)NCCc4ccccc4)CC3)ccc12 (stereo not drawn)	none (no result: DAGLB inh)
O=S(=O)(NCCOCCNS(=O)(=O)c1ccccc1)c1ccccc1	PLC-gamma1 inh 11.0 | PLCgamma1 ctr inactive | PLCb3 confirm inactive
COc1ccccc1NS(=O)(=O)c1ccc(N/N=C(\C)C(C)C)c([N+](=O)[O-])c1	PLCb3 inh 13, PLC-gamma1 inh 9.9 | PLCgamma1 ctr inactive | PLCb3 confirm inactive
Nc1ccc([N+](=O)[O-])cc1C(=O)NNC(=O)c1ccco1	PLC-gamma1 inh 9.7 | PLCgamma1 ctr inactive | PLCb3 confirm inactive
Cc1ccccc1Cn1cc(CN2[C@H](C)COc3cc(Br)ccc3S2(=O)=O)nn1	none (no result: DAGLB inh)
CC(C)c1ccc(NC(=O)Nc2nc(C(N)c3ccccc3)cs2)cc1 (stereo not drawn)	none (no result: DAGLB inh)
O=C(c1cc(F)ccc1F)N1CCCC(c2nc(-c3cccs3)no2)C1 (stereo not drawn)	none (no result: DAGLB inh)
COc1ccc(CNC(=O)C(=O)NCC(c2ccco2)N2CCOCC2)cc1 (stereo not drawn)	PLC-gamma1 inh 10.0 | PLCgamma1 ctr inactive | PLCb3 confirm inactive
COc1ccccc1NS(=O)(=O)c1ccc(NN=C2CCCCC2)c([N+](=O)[O-])c1	PLC-gamma1 inh 11 | PLCgamma1 ctr inactive | PLCb3 confirm inactive
CCOC(=O)C(C)C1(O)c2ccccc2-c2ncccc21 (stereo not drawn)	PLC-gamma1 inh 11.8 | PLCgamma1 ctr inactive | PLCb3 confirm inactive
Nc1cc(S(=O)(=O)O)cc([N+](=O)[O-])c1O	PLC-gamma1 inh 33 | PLCgamma1 ctr 64 | PLCb3 confirm inactive
S=C(NCCN1CCCCC1)Nc1ccccc1	PLC-gamma1 inh 10 | PLCgamma1 ctr inactive | PLCb3 confirm inactive
C=CCN(CC#Cc1ccccc1)Cc1ccc(OC)cc1OC	none (no result: DAGLB inh)
Fc1ccc(-c2nc(-c3cccs3)no2)cc1	none
CC(COc1ccc(Br)cc1)CN1CCC(C(O)(c2ccccc2)c2ccccc2)CC1 (stereo not drawn)	none (no result: DAGLB inh)
COc1ccccc1-n1cnc(N)c1C(=O)c1ccccc1	PLC-gamma1 inh 12.2 | PLCgamma1 ctr inactive | PLCb3 confirm inactive
CN(C)c1ncnc2c1ncn2[C@H]1CN(CCN2CCOCC2)C[C@@H](CO)O1	PLC-gamma1 inh 10.7 (no result: DAGLB inh) | PLCgamma1 ctr inactive | PLCb3 confirm inactive
O=[N+]([O-])c1ccc(NCc2ccncc2)cc1	PLC-gamma1 inh 12.7 | PLCgamma1 ctr inactive | PLCb3 confirm inactive
Cc1ccc(C(=O)Oc2coc(CSc3nnc(NC(=O)C4CC4)s3)cc2=O)cc1C	PLC-gamma1 inh 11 | PLCgamma1 ctr inactive | PLCb3 confirm inactive
Cc1cc(SCCC(=O)O)nc2ccccc12	none
O=C1OCC(Cn2c3ccccc3c3ccccc32)O1 (stereo not drawn)	PLC-gamma1 inh 11 | PLCgamma1 ctr inactive | PLCb3 confirm inactive
CN1CCN(c2ccc(CNC[C@H]3O[C@@H](n4cnc5c(=O)[nH]c(N)nc54)[C@H](O)[C@@H]3O)c(F)c2)CC1	PLC-gamma1 inh 9.8 (no result: DAGLB inh) | PLCgamma1 ctr inactive | PLCb3 confirm inactive
COc1ccc(NC(=O)c2cc(-c3cc(Cl)ccc3OC)n[nH]2)c(OC)c1	PLC-gamma1 inh 12 (no result: DAGLB inh) | PLCgamma1 ctr inactive | PLCb3 confirm inactive
O=C(NC(=S)Nc1ccc([N+](=O)[O-])cc1)c1ccco1	PLC-gamma1 inh 13.0 | PLCgamma1 ctr inactive | PLCb3 confirm inactive
S=C(NCCCNC(=S)Nc1ccccc1)Nc1ccccc1	PLC-gamma1 inh 13 | PLCgamma1 ctr inactive | PLCb3 confirm inactive
Cc1cccc(Nc2nc(N)c([N+](=O)[O-])c(NCc3ccco3)n2)c1	PLC-gamma1 inh 14 | PLCgamma1 ctr inactive | PLCb3 confirm inactive
Cc1cc(C)c(S(=O)(=O)N2CCCCC2)c(C)c1N(C)S(=O)(=O)c1ccccc1	PLC-gamma1 inh 11 | PLCgamma1 ctr inactive | PLCb3 confirm inactive
CCOC(=O)N1CCC(NS(=O)(=O)c2ccc3c(c2)CCN3C(C)=O)CC1	PLC-gamma1 inh 11.9 | PLCgamma1 ctr inactive | PLCb3 confirm inactive
O=C(CSc1nccn1Cc1ccco1)Nc1cccc(F)c1	PLC-gamma1 inh 10.0 | PLCgamma1 ctr inactive | PLCb3 confirm inactive
Cc1ccc(C(=O)COC(=O)c2c(C)cc(=O)oc2C)cc1[N+](=O)[O-]	PLCb3 inh 12 | PLCgamma1 ctr inactive | PLCb3 confirm inactive

Source: PubChem BioAssay (The Scripps Research Institute Molecular Screening Center)
